Source: PubChem BioAssay (National Center for Advancing Translational Sciences (NCATS))
Nrf2 block: Nrf2 pathway inhibition; 2.1% of 360,000 active; Potency, µM (top dose mostly 46 µM), hits mostly inhibitors; A549 ARE-Fluc reporter, luciferase luminescence, 18-24 h; note: nearly all actives have a fitted effect of over 60% in size
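Concentration-response testing used A549 ARE_Fluc cells at 5000 cells/well. Following an 18-24 h compound incubation, viability was read by fluorescence (Ex 405/Em 525) and luciferase output by luminescence.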
A549 tox: counter-screen for Nrf2 inhibitors: cytotoxicity in A549 cells; A549 ARE-Fluc cells, CellTiter-Fluor viability, 18-24 h; Potency, µM (titrated, usually from 46 µM), most hits filed as inhibitors; 0.16% of 390,000 active; AID 504648
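A549 ARE-Fluc cells in 5% FBS OPTI-MEM, 5000 cells/well, rested 2 h then exposed to compounds in concentration-response for 18-24 h at 37 °C. Viability by CellTiter-Fluor fluorescence (Ex 405/Em 525) after 30 min; luciferase luminescence (BugLite, 15 min, RT) read afterwards.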
Nrf2 activator: Nrf2 pathway activation. AREc32 ARE-luciferase reporter (MCF7-derived line), luminescence, 24 h. Potency, µM (top dose mostly 46.1 µM), most hits filed as activators. 0.31% of 410,000 active; note: nearly all actives have a fitted effect of over 65% in size
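ARE-driven firefly luciferase activity in AREc32 cells measured after a 24 hr compound exposure at 37 deg C, using Steady-Glo reagent and a 30 min room-temperature hold.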
ELG1 repair inh: inhibitors of ELG1-dependent DNA repair in HEK293T cells | HEK293T ELG1-luciferase reporter, luminescence, 16 h; DNA damage induced by 5-fluorouridine | Potency, µM (doses to about 46.1 µM), hits mostly inhibitors | 2.3% of 330,000 active | AID 504467; note: nearly all actives have a fitted effect of over 55% in size
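Luminescence from the luciferase reporter, measured 30 min after ONE-Glo reagent at room temperature, was the read-out. Beforehand, 2,000 cells per well were exposed for 16 hr at 37 °C to 5-fluorouridine together with compound or vehicle.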
Each line names hits and unclear results; the compound was inactive in the other large screens. An excerpt weighted towards active compounds, which were near 3.7% of everything screened. Calls come from the whole dose curve; as a rule, active = well fitted curve in the direction sought with a large enough effect; inconclusive = small, poorly fitted or top-dose-only effect, or another doubt; inactive = no such curve, though single readings can be large; an effect the other way counts as inactive or inconclusive.

COc1ccc(-n2c(=S)[nH]c3cc(C(=O)Nc4cccc(C)c4)ccc3c2=O)cc1	none
CCCCCn1c(Sc2nc3ccccc3s2)nc2c1c(=O)[nH]c(=O)n2C	Nrf2 block 16µM, ELG1 repair inh 21µM
CC(C)(C)OC(=O)Cc1nnc(C(C(=O)OCc2ccccc2)c2ccccc2)s1 (configuration not stated)	none (no result: Nrf2 activator, ELG1 repair inh)
Cc1nn(CC(=O)N(C)C2CCS(=O)(=O)C2)c(C)c1S(=O)(=O)N(C)C (configuration not stated)	none
Cc1ccc(Cl)cc1N1CCN(C(=O)c2ccc3c(c2)N(Cc2ccccc2F)C(=O)c2ccccc2S3=O)CC1 (configuration not stated)	none (no result: ELG1 repair inh)
CCOC(=O)C(C)N1C(=O)S/C(=C/c2ccc3c(c2)n(C)c(=O)n3C)C1=O (configuration not stated)	Nrf2 block 21µM, Nrf2 activator inconclusive
CCN(CC)S(=O)(=O)c1cccc(C(=O)OCC(=O)NCCN2C(=O)CSC2=O)c1	none
O=C(NCCc1ccccc1)c1ccc(Cn2c(SCc3ccccc3)nc3cccnc32)cc1	Nrf2 block inconclusive (no result: ELG1 repair inh)
Cc1ccc(Cn2nnc3c(=O)[nH]c(C4CCN(S(=O)(=O)c5ccccc5)CC4)nc32)cc1	none (no result: Nrf2 block)
O=S(=O)(CC(CN1CCCC1)N1CCCC1)c1ccc2ccccc2c1 (configuration not stated)	Nrf2 block inconclusive, A549 tox inconclusive, ELG1 repair inh 12µM
CCSc1nccc(-c2nn(-c3ccc(C)cc3)ccc2=O)n1	Nrf2 block inconclusive, A549 tox inconclusive, ELG1 repair inh 10µM
CCc1ccc2[nH]c(=O)c(C(c3nnnn3CC3CCCO3)N3CCCc4ccccc43)cc2c1 (configuration not stated)	Nrf2 block 23µM, A549 tox inconclusive
CC[C@@]12C(=O)N(c3cccc(Cl)c3)C(=O)N1[C@H](c1ccc(Br)cc1)[C@@H]1C(=O)N(C(C)(C)C)C(=O)[C@@H]12	Nrf2 block inconclusive
O=S(=O)(c1ccc(NC(=S)N2CCN(c3ccccc3F)CC2)cc1)N1CCOCC1	Nrf2 block 13µM, ELG1 repair inh 23.1µM
Cc1ccc(C(=O)Nc2ccc(C)c(S(=O)(=O)Nc3ccccc3Cl)c2)s1	Nrf2 block inconclusive, ELG1 repair inh 21µM
O=c1c2ccccc2ncn1-c1ccc([N+](=O)[O-])cc1[N+](=O)[O-]	ELG1 repair inh 15µM
COc1cccc(C2C3=C(N=c4s/c(=C\c5ccc(OCC(=O)O)cc5)c(=O)n42)c2ccccc2CC3)c1 (configuration not stated)	none
C=C(c1ccccc1C)[n+]1ccccc1	Nrf2 block 18.4µM
O=S(=O)(c1ccc(C(F)(F)F)cc1)N1CCN(c2nc(-c3cccs3)nc3ccccc23)CC1	none (no result: Nrf2 activator, ELG1 repair inh)
Cc1cc(C(=O)NC2CCCc3c2cnn3-c2ccc(C(C)(C)C)cc2)nn1C (configuration not stated)	Nrf2 block 2.6µM
Cc1cc(C)cc(OCCn2c(C3CC(=O)N(c4ccccc4Cl)C3)nc3ccccc32)c1 (configuration not stated)	Nrf2 block inconclusive, A549 tox inconclusive (no result: ELG1 repair inh)
COc1ccccc1N1CCN(C(=O)c2ccc3nc(-c4ccco4)c(-c4ccco4)nc3c2)CC1	Nrf2 block inconclusive, ELG1 repair inh 7.3µM
Cc1cccc2c(=O)c(-c3ccc4c(c3)OCO4)c(NC(=O)c3ccco3)oc12	Nrf2 block inconclusive, ELG1 repair inh 10µM
Cc1ccc(C(=O)N2[C@@H]3CN(C)C(=O)[C@@]2(Cc2ccccc2)[C@H]2C(=O)N(C)C(=O)[C@@H]32)cc1	none (no result: ELG1 repair inh)
COc1ccc2cc(S(=O)(=O)N3CCCCC3)ccc2c1S(=O)(=O)N1CCCCC1	Nrf2 block 16µM, ELG1 repair inh inconclusive
Cn1c(C(=O)NCCc2ccccc2)cc2cc(S(=O)(=O)N3CCCCC3)ccc21	none (no result: Nrf2 block, ELG1 repair inh)
CC(=O)c1c(C)[nH]c(C(=O)OCC(=O)Nc2cc(Cl)ccc2[N+](=O)[O-])c1C	Nrf2 block inconclusive, ELG1 repair inh 18.4µM
CC(=O)OCC(=O)[C@@]1(OC(C)=O)[C@@H](C)C[C@H]2[C@@H]3C[C@H](F)C4=CC(=O)C=C[C@]4(C)[C@@]3(F)[C@@H](O)C[C@@]21C	Nrf2 block 0.0092µM
Clc1ccc(-c2noc(CSc3nnc(Cc4cccs4)n3-c3ccccc3)n2)cc1	Nrf2 block 16.4µM
Cc1cc(NC(=O)n2ncc3c(C)cccc32)ccc1Br	none (no result: ELG1 repair inh)
CC(=O)c1c(C)[nH]c(C(=O)OCc2nnc(-c3ccccc3)o2)c1C	Nrf2 block 20.6µM, ELG1 repair inh inconclusive
Nc1cc(-c2ccccc2)nn1S(=O)(=O)c1ccc(F)cc1	Nrf2 block 18µM, ELG1 repair inh inconclusive
COc1ccc(NC(=O)CSc2ccc3ccccc3c2)cc1S(=O)(=O)N1CCCCC1	Nrf2 block 7.31µM, ELG1 repair inh inconclusive
CN(C)S(=O)(=O)N1CCC(Oc2ccc(C(=O)N3C[C@@H]4CCC[C@H]3C4)cc2)CC1	none (no result: ELG1 repair inh)
COC(=O)c1ccc(C(=O)NC2CCCc3c2cnn3-c2cc(F)cc(F)c2)nc1 (configuration not stated)	A549 tox inconclusive, ELG1 repair inh 21µM
COc1ccc(-c2nc3ccc(NC(C)=O)cc3c(=O)n2Cc2cccc(Cl)c2)cc1COc1ccc(NC(C)=O)cc1	Nrf2 block inconclusive (no result: Nrf2 activator, ELG1 repair inh)
Nc1c(C(=O)NCCc2ccccc2)sc2nc(N3CCOCC3)c3c(c12)CCCC3	Nrf2 block inconclusive
Cc1cc(F)ccc1NC(=O)C1CCCN(C(=O)c2cnn(-c3ccccc3)c2-n2cccc2)C1 (configuration not stated)	Nrf2 block inconclusive (no result: ELG1 repair inh)
Cc1cccc(N2CCN(C(=O)CCC(=O)N3CC(C)Oc4ccccc43)CC2)c1C (configuration not stated)	Nrf2 block 18µM, ELG1 repair inh inconclusive
Cc1cccc(N2CCN(C(=O)c3ccc4nc(N5CCCCC5)sc4c3)CC2)c1C	ELG1 repair inh 23µM
CCCN(CCC)S(=O)(=O)c1ccc(C(=O)Nc2nnc(CSC)o2)cc1	Nrf2 block 9.2µM, ELG1 repair inh inconclusive
COc1ccccc1CCNc1ncnc2nc[nH]c12	Nrf2 block inconclusive (no result: Nrf2 activator, ELG1 repair inh)
Cn1c(SCC(=O)NCC2CCCO2)nnc1-c1ccc(Cl)cc1 (configuration not stated)	none
CCc1c(C)nc2ncnn2c1N1CCCC(C(=O)Nc2ccc(NC(C)=O)cc2)C1 (configuration not stated)	none
CCCCN(CCCC)S(=O)(=O)c1ccc(C(=O)Nc2nnc(CSC)o2)cc1	Nrf2 block 7.31µM
COc1ccc(-c2cc3cc(OC)c(OC)cc3cn2)cc1	ELG1 repair inh inconclusive
COc1cc(/C=N/N(c2ccccc2)c2ccccc2)ccc1O	none
Nc1c(C(=O)NCc2ccc(F)cc2)c2nc3ccccc3nc2n1CCCN1CCOCC1	Nrf2 block inconclusive, A549 tox inconclusive, ELG1 repair inh inconclusive
COc1cc(-c2noc(C)c2/C=C/c2ccc(C(=O)O)cc2)cc(OC)c1OC	none
CC(=O)c1cccc(N=Nc2c(-c3ccccc3)[nH]n(-c3ccccc3)c2=O)c1	Nrf2 block inconclusive, ELG1 repair inh 8.2µM
C/C(=N\NC(=O)CSCc1ccc([N+](=O)[O-])cc1)c1cccc(Br)c1	Nrf2 block 23µM, ELG1 repair inh inconclusive
Cc1cccc(C)c1NC(=O)CN(C)CC(=O)Nc1ccccc1Oc1ccccc1	ELG1 repair inh 12µM
CCOc1ccc(CC(=O)NCCc2csc(-c3ccc(C(F)(F)F)cc3)n2)cc1	none (no result: Nrf2 block, ELG1 repair inh)
O=C(COC(=O)c1nc(Cl)ccc1Cl)c1ccc[nH]1	none
COc1ccccc1N(/N=C1\Sc2ccccc2C1=O)C(C)=O	Nrf2 activator 14µM, ELG1 repair inh inconclusive
